111 molecules from PubChem BioAssay AID2546 (National Center for Advancing Translational Sciences (NCATS), 2010) can be followed below.

Hit rate of the full screen: of about 310,000 compounds, about 11,000 (3.5%) were called active. Roughly 8% stayed inconclusive and do not appear here. What follows is part of a selection rich in actives, with near analogues and random picks from the rest. Entries that show only a call come without a potency. A number with no mark means an inactive call. Calls come from the whole dose curve; as a rule, active = well fitted inhibition curve with a large enough effect; inconclusive = small, poorly fitted or top-dose-only effect, or effect the other way; inactive = flat fitted curve, though single readings scatter.
Potency is the fitted concentration of half-maximal effect.

The test can be described thus: VP16 counterscreen qHTS for inhibitors of ROR gamma transcriptional activity.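 Note: Gal4-VP16 expression switched on by copper sulfate through the metallothionein promoter; nearly all actives have a fitted effect of over 50% in size.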 To be noted: Drosophila S2 Gal4-VP16 UAS-luciferase, luminescence, 20 h; series mostly up to 53.6 µM. On the technique in general: The purpose of a counterscreen is to sort out artefacts and off-target activity.
For `CCc1cccc(CC)c1NC(=S)Nc1ccc2cn[nH]c2c1`, the Potency entry was “inactive”.
As to `CC(=O)Nc1cccc([N+](=O)[O-])c1`, the Potency result was “inactive”.
Turning to `O=C(Cc1ccccc1)NC(=S)Nc1ccc(N2CCCCC2)cc1`, the Potency is 3.55 µM (active).
Same read-out and setting: next, `CC(=O)N(CCCN(C)C)c1nc2ccc(C)cc2s1`: “inactive”.
Same read-out and setting: the result for `Cc1nnc(NC(=O)Nc2ccc(Cl)c(Cl)c2)s1` reads “inactive”; that for `CC(C)C[C@@H](COc1ccccc1)N1CCN(CC(C)C)CCC1=O`, “inactive”.
`C=CCn1c(C23CC4CC(CC(C4)C2)C3)n[nH]c1=S`: the Potency was 2.51 µM (active).
Still for that read-out and setting: the result for `Cc1nn(C)c(Cl)c1CN1CCC(Oc2ccc(C(=O)N3CCCC3)cc2)CC1` reads “inactive”.
`O=C(Nc1ccc(S(=O)(=O)N2CCCCCC2)cc1)c1c(F)cccc1F`: the Potency entry is “inactive”.
Same read-out and setting: next, `O=C(Nc1nc2ccc([N+](=O)[O-])cc2s1)c1ccncc1`: “inactive”; `Cc1csc(NC(=O)NC2(C(F)(F)F)Oc3ccccc3O2)n1`: “inactive”.
Same read-out and setting: next, `c1ccc2[nH]c(-c3nc4ccccc4[nH]3)nc2c1`: 10 µM (active); `O=C(COc1ccc(Cl)cc1)Nc1ccc2c(c1)OCO2`: “inactive”; `COc1ccc(COC(=O)c2ccc(Cl)c(S(=O)(=O)N3CCOCC3)c2)cc1F`: “inactive”.
Still for that read-out and setting: the result for `COc1ccc2nc(NC(=O)NC3CCCCC3)sc2c1` reads “inactive”.
As for `O=c1c2ccccc2nc2n1C(CSc1ccc(F)cc1)CN2` (stereo unspecified), the Potency entry was “inactive”.
With `COc1ccc(/C=N/NC(=O)C2CC2)c(OC)c1OC`, the Potency entry is “inactive”.
Same read-out and setting: next, `C=CCn1c(=S)[nH]c2scc(-c3ccco3)c2c1=O`: 7.94 µM (active); `CCOc1ccc(C(=O)COC(=O)c2ccc(-n3cnnn3)cc2)cc1`: “inactive”.
Take `CC1=C/C(=N\OS(=O)(=O)c2ccccc2)C=CC1=O`: the Potency is 1.12 µM (active).
On the same count and under the same terms, the result for `CCC(C(=O)NCCC(C)C)N(Cc1ccccc1Cl)C(=O)c1snc(C(N)=O)c1N` (stereo unspecified) reads “inactive”; that for `CCCNC(=S)N1CCC(NC(=O)c2ccc(OC)cc2)CC1`, “inactive”.
As to `Cc1cccc(OCC(=O)NCC(=O)N/N=C/c2ccc(N(C)C)cc2)c1`, the Potency result was “inactive”.
Still for that read-out and setting: next, `COCCN1C(=O)C(=O)/C(=C(/O)c2ccc(S(=O)(=O)N3CCOCC3)cc2)C1c1ccc(O)c(OC)c1` (stereo unspecified): “inactive”.
Same read-out and setting: the result for `COC(=O)C(C)Oc1ccc2c(c1)O/C(=C\c1cccc(Br)c1)C2=O` (stereo unspecified) reads “inactive”; that for `COc1cc(NC(=O)c2ccccc2)c(OC)cc1NC(=O)Cc1ccccc1`, “inactive”; that for `Cc1[nH]c2ccc(C(=O)N3CCN(C)CC3)cc2c1C`, “inactive”.
Still for that read-out and setting: the result for `O=C(NNC1=NCCC1)c1cccc(S(=O)(=O)N2CCCCC2)c1` reads 10 µM (active); that for `CC(C)(C)SCCSC1=CC(=O)CC(c2ccccc2)C1` (stereo unspecified), “inactive”; that for `Cc1cccc(-n2ncc(Cl)c(Cl)c2=O)c1`, 14.1 µM (active).
As for `COc1ccc(-c2cn(-c3ccc(OC)cc3)c(=S)[nH]2)cc1`, the Potency was 1.41 µM (active).
With `CCOC(=O)c1ccccc1NC(=O)CSc1nc2ccccc2c(=O)[nH]1`, the Potency result was “inactive”.
On the same count and under the same terms, the result for `COc1ccc(C(=O)Nc2ncc3c(n2)-c2ccccc2CC3)cc1` reads “inactive”.
For the molecule `COc1ccccc1C(=O)N/C(=C/c1ccco1)C(=O)Nc1ccc(C(=O)O)cc1`, the Potency result was “inactive”.
Same read-out and setting: the result for `COc1ccc(/C=N/NC(=O)Nc2ccc3nsnc3c2)c(OC)c1` reads “inactive”; that for `COc1ccc(CC(=O)N2N=C(C)CC2(O)C(F)(F)F)cc1` (stereo unspecified), 8.91 µM (active).
The same measure, in the same setting: the result for `COc1cccc(/C=C2\Sc3ccc(C(=O)NCC4CCCO4)cc3N(C)C2=O)c1` (stereo unspecified) reads “inactive”; that for `Cc1cc(-c2n[nH]c(=S)n2-c2ccc(C)c(C)c2)no1`, “inactive”; that for `O=C(O)c1cccc(NC(=S)N/N=C/c2c[nH]c3ccccc23)c1`, “inactive”.
The same measure, in the same setting: next, `CCOC(=O)C1=C(C)Nc2nc3ccccc3n2C1c1cccs1` (stereo unspecified): 5.01 µM (active).
Consider `Cc1occc(=O)c1OCc1c(Cl)cccc1Cl`, for which the Potency entry was “inactive”.
Same read-out and setting: the result for `O=C(NNS(=O)(=O)c1ccc(F)cc1)c1ccc([N+](=O)[O-])cc1Cl` reads “inactive”; that for `COc1cccc2sc(NNC(=O)c3nc4ccccc4s3)nc12`, 2 µM (active); that for `Cc1cc(C)cc(NC(=O)NC2CCCCCCC2)c1`, “inactive”.
Still for that read-out and setting: next, `O=C(CSc1nc(-c2ccccc2)cs1)Nc1cccc([N+](=O)[O-])c1`: “inactive”; `O=C(CCCc1ccccc1)NCc1ccccc1`: “inactive”; `C=C1C(=O)C23C(O)C1CCC2[C@]12COC3(O)C(O)C1C(C)(C)CC[C@H]2O` (stereo partly specified): 2.51 µM (active).
The same measure, in the same setting: the result for `S=C(NCc1cccnc1)Nc1ccc(Cl)cc1Cl` reads “inactive”; that for `Cc1nc2ccccc2c(=O)n1NC(=O)c1ccccc1`, “inactive”.
As for `Cn1cccc1-c1nc2ccccc2n1C`, the activity, negative = inhibition is -16.5% [at 10 µM].
On to `Cn1c2ccccc2c(=O)c2c(=O)n(Cc3ccco3)c(COc3ccccc3)nc21`, for which the Potency was 17.8 µM (active).
The same measure, in the same setting: the result for `Cc1cccc(NC(=O)C2CCCN(C(=O)Nc3ccc(F)cc3)C2)c1C` (stereo unspecified) reads “inactive”.
The same measure, in the same setting: the result for `O=C(NCc1ccccn1)Nc1ccc(F)cc1` reads “inactive”.
For the molecule `COc1ccc(OC)c(C(C)NC(=S)Nc2ccc(S(=O)(=O)Nc3ncccn3)cc2)c1` (stereo unspecified), the Potency result was “inactive”.
Take `Cn1c(Cn2nnc3ccccc32)nnc1SCC(=O)c1ccccc1F`: the Potency is 7.08 µM (active).
Same read-out and setting: the result for `Cc1nc(NC(=O)c2ccc3c(c2)OCCO3)ccc1Br` reads “inactive”.
Take `COc1ccccc1C(=O)NC(CCSC)C(=O)NNC(=O)c1csc(N2CCOCC2)n1` (stereo unspecified): the Potency result was “inactive”.
The same measure, in the same setting: next, `N#Cc1ccc(C2N=C(c3ccccc3)NO2)cc1` (stereo unspecified): “inactive”; `Cc1cc(Nc2ccc(Cl)cc2)nc(N2CCOCC2)n1`: “inactive”; `CC(=O)Nc1ccc(S(=O)(=O)Oc2ccc(/C=N/N=C3/NC(=O)C(CC(=O)O)S3)cc2)cc1` (stereo unspecified): “inactive”.
On to `COc1ccccc1-c1nnc(NC(=O)c2ccc3ncsc3c2)o1`, for which the Potency is 0.501 µM (active).
On the same count and under the same terms, the result for `Cn1ccnc1SCC(=O)Nc1ccc2c(c1)OCCO2` reads “inactive”.
Same read-out and setting: the result for `O=C(NCCc1ccccc1)c1ccc(OCCOc2ccccc2)cc1` reads “inactive”.
As for `CC1CCCN(S(=O)(=O)c2ccc(-c3ccc(=O)[nH]n3)o2)C1` (stereo unspecified), the Potency result is “inactive”.
In the case of `Cc1ccc(NC(=O)C2CCN(S(=O)(=O)c3ccc4c(c3)NC(=O)CO4)CC2)cc1C`, the Potency entry was “inactive”.
Still for that read-out and setting: the result for `CC1=C(C(N)=O)C(c2ccc(F)cc2)n2nc(CCCO)nc2N1` (stereo unspecified) reads “inactive”.
Still for that read-out and setting: next, `CCCOC(=O)Nc1sc2c(c1C(=O)OCC)CCC2`: “inactive”.
Turning to `CCC(=O)Nc1ccc2nn(-c3ccc(F)cc3)nc2c1`, the Potency result is “inactive”.
On to `CC(=O)c1ccc(NC(=O)c2sc3nc4n(c(=O)c3c2C)CCCCC4)cc1`, for which the Potency entry was “inactive”.
Same read-out and setting: the result for `O=C(N/N=C/c1ccc(OC(=O)c2ccccc2Cl)cc1)c1ccc(O)cc1` reads “inactive”; that for `COc1cccc(CNC(=O)COc2cc(O)c3c(c2)OC(C)(C)CC3=O)c1`, “inactive”.
The same measure, in the same setting: next, `OC(COc1ccc2ccccc2c1)CN1CCOCC1` (stereo unspecified): “inactive”.
On the same count and under the same terms, next, `Cc1ccc(S(=O)(=O)N2CCN=C2SCc2c(F)cccc2Cl)cc1`: “inactive”; `CCOC(=O)c1c(NC(=O)c2ccc(Br)o2)sc2c1CCCC2`: “inactive”; `Cc1cccc(C(=O)Nc2ccccc2N2CCN(c3ccc(F)cc3)CC2)c1`: “inactive”.
For `CC(C)NS(=O)(=O)c1ccc(OCC(=O)NC2CCCCCC2)cc1`, the Potency entry is “inactive”.
Turning to `CSCCC(NC(=O)c1ccc(=O)n(C)n1)c1nc2ccccc2[nH]1` (stereo unspecified), the Potency result is “inactive”.
Still for that read-out and setting: the result for `CCCc1nn2c(=O)cc(CSCC(=O)Nc3cccc(C)c3)nc2s1` reads “inactive”; that for `CC(=O)Nc1ccc(S(=O)(=O)N(C)c2nc3ccccc3nc2Cl)cc1`, “inactive”.
On the same count and under the same terms, next, `Cn1c(N2CCOCC2)c(C=O)c2ccccc21`: “inactive”.
Same read-out and setting: the result for `Cn1c(SCC(=O)N2CCCC2)nnc1-c1ccc2c(c1)OCO2` reads “inactive”.
With `COc1ccc(NC(=O)Cn2ncn3c(cc4ccccc43)c2=O)c(OC)c1OC`, the Potency entry is “inactive”.
The same measure, in the same setting: the result for `COc1cc(NC(=S)NCc2ccc(S(N)(=O)=O)cc2)cc(OC)c1` reads “inactive”; that for `CCC(=O)c1ccc(OCC(=O)Nc2ccc3nc(C)sc3c2)cc1`, “inactive”.
Still for that read-out and setting: next, `COc1cccc(-c2cc(C(=O)N/N=C/c3ccc(OC)c(COC(C)=O)c3)c3ccccc3n2)c1`: “inactive”; `COc1ccc(N2CCC(CNC(=S)Nc3c(C)cccc3C)C2)cc1` (stereo unspecified): 2.24 µM (active).
Same read-out and setting: the result for `O=C(CCCn1c(=O)[nH]c2cc(Cl)ccc2c1=O)NCCN1CCN(c2ccccc2)CC1` reads “inactive”.
In the case of `CC(C)c1nc2ccc(C(=O)O)cc2[nH]1`, the Potency is 20 µM (active).
On the same count and under the same terms, next, `Cc1nn(C(C)(C)C)c(OC(=O)CC(C)C)c1S(=O)(=O)c1ccccc1`: “inactive”; `COc1ccc(S(=O)(=O)N(CC(=O)N/N=C/c2ccccc2C(=O)O)c2ccccc2OC)cc1`: “inactive”; `CCc1ccc(NC(=O)N2CCc3ccccc3C2)cc1`: “inactive”.
On to `O=S(=O)(c1cccc(Cn2nnc(-c3ccc(F)cc3)n2)c1)N1CCOCC1`, for which the Potency was 11.2 µM (active).
Same read-out and setting: the result for `Cc1ccc(S(=O)(=O)c2nnn3c2nc(N2CCN(c4ccccn4)CC2)c2ccccc23)cc1` reads “inactive”; that for `O=C(CCS(=O)(=O)c1ccccc1)NC1CCCC1`, “inactive”; that for `Cn1nccc1C(=O)NC1CCCc2c1cnn2-c1ccc(F)cc1F` (stereo unspecified), 0.891 µM (active).
`CCNC(=S)N1CCN(C(=O)c2ccco2)CC1`: the Potency result is “inactive”.
Same read-out and setting: next, `O=c1c2ccccc2nc(N/N=C/c2ccccc2)n1O`: “inactive”; `Cn1c(=O)c2c(nc(NCCc3ccccc3)n2Cc2ccccc2)n(C)c1=O`: 6.31 µM (active).
Consider `COc1cc2c(cc1OC)CN(CC(=O)Nc1ccc(F)cc1)CC2`, for which the Potency entry is “inactive”.
Still for that read-out and setting: next, `COc1ccc(CNc2cc(C)cc(C)c2)cc1OC`: “inactive”; `CCc1c(C)nc(SCC(=O)NC2CCCC2)[nH]c1=O`: “inactive”; `CC(C)CC(O)C1CCN(C(=O)CCc2nnc(-c3ccc4c(c3)OCO4)o2)CC1` (stereo unspecified): “inactive”.
Still for that read-out and setting: the result for `c1c2c(cc3sc(N4CCCCC4)nc13)OCCO2` reads 1.26 µM (active).
On the same count and under the same terms, next, `COc1cc(/C=N/O)ccc1OCc1ccc([N+](=O)[O-])cc1`: “inactive”; `CC1(C)Cc2cccc(OCC(=O)NCc3ccccc3)c2O1`: “inactive”; `O=C(NCCc1nnc2ccc(SCC(=O)N3CCOCC3)nn12)c1ccccc1`: “inactive”.
With `COc1ccccc1NC(=O)c1ccc(C)s1`, the Potency entry was “inactive”.
Still for that read-out and setting: next, `CCOc1ccc(CN2CCN(CCCc3ccccc3)C(CCO)C2)cc1` (stereo unspecified): “inactive”.
For `CCN1/C(=C/C(=S)Nc2ccccc2)Sc2ccccc21`, the Potency was 12.6 µM (active).
Same read-out and setting: the result for `CCn1c(=S)sc2c(=O)n(CC(=O)Nc3cccc(Br)c3)c(C)nc21` reads “inactive”.
Same read-out and setting: the result for `CCOC(=O)C1(CCOc2ccccc2)CCN(Cc2cc(OC)c(O)cc2Cl)CC1` reads “inactive”.
